Hits are enriched below; roughly 21% of the tested compounds scored in any of these assays.
DT40 TDP1 CPT = growth inhibition of DT40 Tdp1-/-;hTDP1 cells with camptothecin (screen for TDP1 inhibitors). chicken DT40 Tdp1-/-;hTDP1 cells + 20 nM CPT, ATP luminescence, 48 h. AID 686979. hit rate 12% among 420,000. Potency, µM (titrated, usually from 46.2 µM), actives largely listed as inhibitors; further: nearly all actives have a fitted effect of over 55% in size
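Chicken DT40 Tdp1-/- cells complemented with human TDP1, 400 cells/well, exposed to compounds plus 20 nM camptothecin for at least 48 h at 37 C; viability read as ATP content by CellTiter-Glo luminescence.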
ELG1 DNA repair = inhibitors of ELG1-dependent DNA repair in HEK293T cells | Potency, µM (series often up to 46.1 µM), usual class: inhibitors | HEK293T ELG1-luciferase reporter, luminescence, 16 h; DNA damage induced by 5-fluorouridine | hit rate 2.3% among 330,000; further: nearly all actives have a fitted effect of over 55% in size
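Reporter activity after DNA damage by 5-fluorouridine is monitored. Compound-treated cells incubate 16 hr at 37 °C, then ONE-Glo is added for 30 min before luminescence reading.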
RORg inh = ROR gamma (mouse) transcription inhibition; Drosophila S2 Gal4-RORgamma UAS-luciferase reporter, 20 h; Potency, µM (highest dose often 53.6 µM), usual class: inhibitors; hit rate 5.4% among 310,000; AID 2551; further: nearly all actives have a fitted effect of over 60% in size
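In this cell-based reporter format, copper sulfate (700 uM final) drives Gal4–ROR gamma fusion expression from a metallothionein promoter in Drosophila Schneider cells; compounds preincubated 1 hr, reporter read after 20 hr at ambient temperature.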
VP16 counter = Gal4-VP16 reporter inhibition counter-screen; Potency, µM (series often up to 53.6 µM), usual class: inhibitors; AID 2546; Drosophila S2 Gal4-VP16 UAS-luciferase, luminescence, 20 h; hit rate 3.5% among 310,000;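 further: Gal4-VP16 expression switched on by copper sulfate through the metallothionein promoter; nearly all actives have a fitted effect of over 50% in size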
IL-1B inflam inh = inhibitors of inflammasome signaling (IL-1 beta secretion). THP-1 LPS/ATP IL-1B secretion, AlphaLISA, 16 h; active compounds read low. activity change, % at 57.5 µM. hit rate 4.7% among 360,000. AID 743279; in the data active means activity change below about -50%; inconclusive means mostly about -30% to -49%
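Secreted IL-1B measured by AlphaLISA bead assay after 16 h compound exposure of THP-1 cells; compounds (final up to 57.5 uM) added 1 h before LPS (250 ng/mL) and ATP (1.25 mM) stimulation; lower signal means less secretion.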
TDP1 cell noCPT = qHTS for Inhibitors of human tyrosyl-DNA phosphodiesterase 1 (TDP1): qHTS in cells in absence of CPT; DT40 Tdp1-/- hTDP1 cells, no CPT, ATP luminescence, 48 h; Potency, µM (doses to about 46.2 µM), most hits filed as inhibitors; hit rate 15% among 420,000; AID 686978, 2013; further: nearly all actives have a fitted effect of over 55% in size
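Growth kinetics read by CellTiter-Glo luminescence after ≥48 hr at 37 °C. Cells: DT40 Tdp1-/- stably carrying human TDP1, 400 per well, compound exposure in the absence of CPT (DMSO vehicle).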
Numbers stand for hits; [ ] = dose if it differs, or a comment. Unless noted, the call rests on the fitted dose curve; in most records, active means well fitted curve in the direction sought with a large enough effect; inconclusive means small, poorly fitted or top-dose-only effect, or another doubt; inactive means no such curve, though single readings can be large; an effect the other way counts as inactive or inconclusive.

How did C[C@@H]1CC2=C(C(=O)OC(C)(C)O2)[C@H](c2ccc(F)cc2)O1 do in these assays?
DT40 TDP1 CPT: inactive; IL-1B inflam inh: inactive; TDP1 cell noCPT: inactive

Results for CN(C(=O)c1cccc(NC(=O)Cc2ccc(NC(=O)C3CCCN(C(=O)c4ccccc4)C3)cc2)c1)C1CCCCC1 (stereo not drawn) ?
DT40 TDP1 CPT: inconclusive; IL-1B inflam inh: inactive; TDP1 cell noCPT: inconclusive

How did CC(=O)c1cccc(NC(=S)NC(=O)c2ccc(C)cc2Cl)c1 do in these assays?
DT40 TDP1 CPT: inactive; ELG1 DNA repair: inconclusive; RORg inh: 11µM; VP16 counter: 13µM; IL-1B inflam inh: inactive; TDP1 cell noCPT: inactive

How did CCOc1ccccc1NC(=O)CN1C=NS(=O)(=O)c2ccccc21 do in these assays?
DT40 TDP1 CPT: inactive; TDP1 cell noCPT: inactive

What do the screens show for `CC(C)(C)C(=O)Nc1ccc2c(c1)C(=O)C(=O)c1ccccc1-2`?
DT40 TDP1 CPT: 0.708µM; TDP1 cell noCPT: 0.708µM

Results for CC1=C(c2ccccc2)SC2=NCCN21 ?
DT40 TDP1 CPT: inconclusive; ELG1 DNA repair: inactive; RORg inh: inactive; VP16 counter: inactive; IL-1B inflam inh: inactive; TDP1 cell noCPT: inactive

How did C/C(CCc1oc2ccccc2c1-c1ccc(C)o1)=N/O do in these assays?
DT40 TDP1 CPT: inconclusive; ELG1 DNA repair: inactive; RORg inh: inactive; VP16 counter: inactive; IL-1B inflam inh: inactive; TDP1 cell noCPT: 18µM

What do the screens show for `COc1ccc(N2CCN(C(=O)c3cccc(S(=O)(=O)N4CCCc5ccccc54)c3)CC2)cc1`?
DT40 TDP1 CPT: inconclusive; ELG1 DNA repair: inconclusive; IL-1B inflam inh: inactive; TDP1 cell noCPT: inconclusive

How did Cc1ccc(F)c(S(=O)(=O)NC(=O)C2(C)CCN2C(=O)CC(c2ccccc2)c2ccccc2)c1 (stereo not drawn) do in these assays?
DT40 TDP1 CPT: inconclusive; IL-1B inflam inh: inactive; TDP1 cell noCPT: 21µM

How did CC1(C)C[C@H](O)[C@]2(CO)CC[C@]3(C)C(=CCC4[C@@]5(C)CC[C@H](O)C(C)(C)C5CC[C@]43C)[C@@H]2C1 (stereo partly drawn) do in these assays?
DT40 TDP1 CPT: inconclusive; ELG1 DNA repair: inactive; IL-1B inflam inh: inactive; TDP1 cell noCPT: inconclusive

Results for Cc1cccc(N2CCN(c3cc(C)nc4nnnn34)CC2C)c1 (stereo not drawn) ?
DT40 TDP1 CPT: inactive; ELG1 DNA repair: inactive; RORg inh: inactive[0.365 µM]; IL-1B inflam inh: inactive; TDP1 cell noCPT: inactive

What do the screens show for `C/C(=C\C[Si](C)(C)C)CCC=O`?
RORg inh: inactive; VP16 counter: inactive

Screening data as filed in PubChem BioAssay.
